Consider 20 molecules from PubChem BioAssay (NCATS).

Test [1] in a line: Cell Viability - BJ (AID 421; calls by dose curve;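 note: potency is the fitted concentration of half-maximal effect; cells exposed to compound for 40 hours at 37 °C before readout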). As to conditions: BJ fibroblast viability, qHTS. The procedure, abridged:
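Cytotoxicity as drop in intracellular ATP (CellTiter-Glo, 20 min RT) after 40 hr compound exposure of BJ fibroblasts at 37 °C. Titrations scaled between DMSO and 100 uM tamoxifen, Hill-fitted for AC50.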

A short description of test [2]: Cell Viability - Jurkat (AID 426;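 active = dose-dependent loss of cell ATP signal giving a full or clear fitted curve, ranked by lower potency value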;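 note: potency is the fitted concentration of half-maximal effect; cells exposed to compound for 40 hours at 37 °C before ATP read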). Particulars: qHTS. The procedure, abridged:
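Cytotoxicity was scored as loss of cellular ATP, measured by luciferase-based luminescence, in Jurkat clone E6-1 cells after 40 h compound treatment; tamoxifen and doxorubicin served as positive controls.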

A short description of test [3]: Cell Viability - Hek293 (AID 427;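 active = compounds whose dose-response curve shows a full or clear partial loss of cell viability, called from curve shape rather than a numeric limit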;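 note: potency is the fitted concentration of half-maximal effect; cells exposed to compound for 40 hours at 37 °C before reading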). Particulars: qHTS. The gist of the method:
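Luminescent ATP content (CellTiter-Glo, 20 min at room temperature) was measured after a 40 hr, 37 °C compound exposure of HEK293 cells. AC50 values came from Hill-equation fits of qHTS concentration-response data normalized to DMSO and 100 uM tamoxifen.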

The nature of test [4]: Cell Viability - HepG2 (AID 433; calls by dose curve;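 note: potency is the fitted concentration of half-maximal effect; potency for ATP loss meaning cytotoxicity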). Particulars: qHTS. The procedure, abridged:
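HepG2 hepatocellular carcinoma cells (1500/well) were treated with compounds for 40 h at 37 °C in complete medium; intracellular ATP was read by CellTiter-Glo luminescence. Data were normalized to DMSO and 100 uM tamoxifen, and AC50 came from Hill fits.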

Test [5] is described as follows: Cell Viability - SK-N-SH (AID 435; calls by dose curve;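 note: potency is the fitted concentration of half-maximal effect; compound exposure lasted 40 h at 37 °C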). Particulars: SK-N-SH neuroblastoma cell viability qHTS. The procedure, abridged:
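SK-N-SH human neuroblastoma cells (1500/well) were exposed to compounds in complete medium for 40 h at 37 °C, and intracellular ATP was then measured by CellTiter-Glo luminescence. AC50 was taken from Hill fits, normalized to DMSO and 100 uM tamoxifen.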

The nature of test [6]: Cell Viability - N2a (AID 540).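 For activity change, negative = cytotoxicity: plate controls were DMSO alone for no effect and tamoxifen control for full effect.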 Note: nearly all actives have a fitted effect of over 45% in size. Note: potency is the fitted concentration of half-maximal effect. As to conditions: N2a mouse neuroblastoma cell viability; activity change, negative = cytotoxicity: at 92.2 µM (top of the series). The procedure, abridged: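 In this qHTS cytotoxicity screen, ATP-dependent luciferase luminescence reports viable N2a cells after a 40 hr compound exposure in complete culture medium. Potencies are AC50 values from standard Hill equation fits.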

Test [7] in a line: Cell Viability - NIH 3T3 (AID 541).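 For activity change, negative = cytotoxicity: plate controls were DMSO alone for no effect and tamoxifen positive control for full effect.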 Note: nearly all actives have a fitted effect of over 25% in size. Note: potency is the fitted concentration of half-maximal effect. As to conditions: NIH 3T3 cell viability, qHTS; activity change, negative = cytotoxicity: at 92.2 µM (top of the series). The gist of the method:
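In this cytotoxicity screen, acute toxicity is scored as an ATP drop measured by CellTiter-Glo in NIH 3T3 fibroblasts following a 40 hr, 37 °C incubation with compound.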

A short description of test [8]: Cell Viability - HUV-EC-C (AID 542). For activity change, negative = cytotoxicity: % is set by controls: 0 for no effect and ±100 for the full control effect. Note: nearly all actives have a fitted effect of over 35% in size. Note: potency is the fitted concentration of half-maximal effect. The procedure, abridged:
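Concentration-dependent ATP loss in HUV-EC-C cells is the measure. Exposure lasts 40 hr at 37 °C; luminescence follows CellTiter-Glo addition, and Hill fits give AC50.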

Test [9] can be described thus: Cell Viability - SH-SY5Y (AID 544).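 For viability change, negative = cytotoxic: 0% = DMSO alone and -100% = 100 µM tamoxifen.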 Note: nearly all actives have a fitted effect of over 55% in size. Note: potency is the fitted concentration of half-maximal effect. As to conditions: SH-SY5Y neuroblastoma cell viability; viability change, negative = cytotoxic: at 92.2 µM (top of the series). The procedure, abridged:
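Quantitative HTS in SH-SY5Y neuroblastoma cells, 40 hr treatment at 37 °C, ATP content by luciferase luminescence; AC50 from Hill fits.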

The nature of test [10]: Cell Viability - Renal Proximal Tubule (AID 545).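 For activity change, negative = cytotoxicity: 0% = DMSO only and -100% = 100 µM tamoxifen.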 Note: nearly all actives have a fitted effect of over 40% in size. Note: potency is the fitted concentration of half-maximal effect. As to conditions: renal proximal tubule cells viability, primary cells of rat origin; activity change, negative = cytotoxicity: at 91.7 µM (top of the series). The gist of the method:
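Primary rat renal proximal tubule cells (1000/well) were treated with compounds for 40 hr at 37 °C in complete medium. Intracellular ATP was measured by CellTiter-Glo luminescence, and AC50 values came from Hill-equation fits of concentration-response data.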

Test [11] is described as follows: Cell Viability - Mesenchymal (AID 546).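 For activity change, negative = cytotoxicity: 0% = DMSO only and -100% = 100 µM tamoxifen.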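 Note: cells exposed to compound for 40 hours before reading.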 Note: potency is the fitted concentration of half-maximal effect. Particulars: mesenchymal cells viability, qHTS; activity change, negative = cytotoxicity: at 91.7 µM (top of the series). The gist of the method: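 In this qHTS cytotoxicity format, glomerulus-derived human mesenchymal kidney cells received compound for 40 hr, then luciferase-based ATP quantitation. Concentration-response data were fitted with the Hill equation.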

A short description of test [12]: Cellular Toxicity (caspase-3) HepG2 (AID 654).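 Note: cells exposed to compound for 16 hours before reading; 0% = DMSO alone and 100% = caspase signal from 100 µM tamoxifen.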 The gist of the method: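 Concentration-response AC50 values reflect caspase-3/7 induction in HepG2 cells after 16 hours of compound exposure, quantified by luminescence from liberated aminoluciferin and referenced to 100 uM tamoxifen as full stimulation.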
Test [13] concerns the target Mitogen-activated protein kinase 10 (Mus musculus) (UniProt Q61831). In words: JNK3 AlphaScreen Assay (AID 530; active = well fitted curve in either direction with a large enough effect, not every such curve was filed as active;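 note: kinase came from lysate of stimulated human HepG2 cells; signal reports phosphorylation of biotinylated GST-cJun 1-79 at Ser73 with 10 µM ATP; % is set by controls: 0 for no effect and ±100 for the full control effect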). The procedure, abridged:
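Biotinylated GST-cJun(1-79) served as substrate for JNK3 in HepG2 lysates stimulated with IL-1beta and TNF-alpha. ATP was 10 uM final, pH 7.6. Ser73 phosphorylation was quantified by AlphaScreen (680 nm excitation).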

Test [14] concerns the target Glucocorticoid receptor (Homo sapiens) (UniProt P04150). In words: GR-GFP Redistribution (AID 450;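 active = compounds whose dose series gives a full or clear partial fitted curve of increased nuclear translocation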; note: potency is the fitted concentration of half-maximal effect). As to conditions: U2OS GR-GFP nuclear translocation, laser cytometry, 2 h.
Test [15] shares this target. As to the kind of experiment: GR-EFC Redistribution (AID 451; calls by dose curve; note: potency is the fitted concentration of half-maximal effect). As to conditions: CHO-K1 GR-EFC translocation, beta-gal luminescence, 2 h. The procedure, abridged: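 CHO-K1 cells stably expressing nuclear-localized β-gal enzyme acceptor and GR fused C-terminally to the enzyme donor fragment; ligand-driven nuclear translocation restores β-gal by complementation. Compounds titrated up to 46 uM final, 2 h at 37 °C; luminescence read.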

The target in test [16] is Cytochrome P450 1A2 (Homo sapiens) (UniProt P05177). As to the kind of experiment: p450-cyp1a2 (AID 410; calls by dose curve; note: potency is the fitted concentration of half-maximal effect). The procedure, abridged: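 Read-out is luminescence from luciferin produced by CYP1A2 demethylation of Luciferin-ME (100uM, at Km). Detection reagent stopped the 60 min NADPH-dependent reaction; signals were normalized to 57 uM furafylline.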
Test [17] can be described thus: Stat Signaling Pathway (AID 446; active = well fitted curve in either direction with a large enough effect, not every such curve was filed as active;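 note: ME-180 cervical cancer cells given 40 pM IL-6 alongside compound; SIE-controlled beta-lactamase reporter measured as 460/530 nm FRET emission ratio; % is set by controls: 0 for no effect and ±100 for the full control effect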). The gist of the method: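 FRET read-out (405 nm excitation, 460/530 nm emission) of a beta-lactamase reporter under a STAT-inducible element in ME-180 cervical carcinoma cells. Cells with compound receive 40 pM IL-6 for 5 h. Values are normalised to AC90 stimulation and AC90 JAK-inhibitor controls.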

SMILES strings stand for the structures. “And” between values parts separate entries of the source, which are not always exact repeats. Equal values may be shown once. Unmarked numbers belong to inactive results. Records with an inconclusive call do not appear. The source made the active and inactive calls. Unless noted, calls come from the whole dose curve; as a rule, active = well fitted curve in the direction sought with a large enough effect; inconclusive = small, poorly fitted or top-dose-only effect, or another doubt; inactive = no such curve, though single readings can be large; an effect the other way counts as inactive or inconclusive. Where only a bound is given, the exact number is not on record here.

Glucocorticoid receptor (Homo sapiens), sequence (P04150 whole entry, looked up, the tested form may be a part): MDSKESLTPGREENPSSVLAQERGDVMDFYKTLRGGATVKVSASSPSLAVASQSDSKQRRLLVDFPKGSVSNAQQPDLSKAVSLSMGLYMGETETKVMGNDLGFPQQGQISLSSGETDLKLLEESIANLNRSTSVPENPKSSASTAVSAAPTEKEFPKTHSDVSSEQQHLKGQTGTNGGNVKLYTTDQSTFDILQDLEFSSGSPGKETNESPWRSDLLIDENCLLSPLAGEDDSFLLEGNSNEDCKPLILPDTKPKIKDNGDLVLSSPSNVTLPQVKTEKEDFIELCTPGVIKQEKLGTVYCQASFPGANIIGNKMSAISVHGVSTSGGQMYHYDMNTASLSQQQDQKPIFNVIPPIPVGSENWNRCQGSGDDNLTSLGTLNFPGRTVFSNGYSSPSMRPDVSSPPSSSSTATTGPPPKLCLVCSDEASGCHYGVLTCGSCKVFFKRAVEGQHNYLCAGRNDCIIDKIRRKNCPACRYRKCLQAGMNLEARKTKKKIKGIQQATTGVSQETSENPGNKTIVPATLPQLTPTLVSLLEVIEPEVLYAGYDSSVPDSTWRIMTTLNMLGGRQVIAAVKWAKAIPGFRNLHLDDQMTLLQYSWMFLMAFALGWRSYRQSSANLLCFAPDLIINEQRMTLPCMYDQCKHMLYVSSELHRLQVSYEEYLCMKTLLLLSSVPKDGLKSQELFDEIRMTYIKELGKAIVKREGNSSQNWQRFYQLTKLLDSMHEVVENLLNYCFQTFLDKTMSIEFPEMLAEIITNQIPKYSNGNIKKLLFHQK
Cytochrome P450 1A2 (Homo sapiens), sequence (P05177 whole entry, looked up): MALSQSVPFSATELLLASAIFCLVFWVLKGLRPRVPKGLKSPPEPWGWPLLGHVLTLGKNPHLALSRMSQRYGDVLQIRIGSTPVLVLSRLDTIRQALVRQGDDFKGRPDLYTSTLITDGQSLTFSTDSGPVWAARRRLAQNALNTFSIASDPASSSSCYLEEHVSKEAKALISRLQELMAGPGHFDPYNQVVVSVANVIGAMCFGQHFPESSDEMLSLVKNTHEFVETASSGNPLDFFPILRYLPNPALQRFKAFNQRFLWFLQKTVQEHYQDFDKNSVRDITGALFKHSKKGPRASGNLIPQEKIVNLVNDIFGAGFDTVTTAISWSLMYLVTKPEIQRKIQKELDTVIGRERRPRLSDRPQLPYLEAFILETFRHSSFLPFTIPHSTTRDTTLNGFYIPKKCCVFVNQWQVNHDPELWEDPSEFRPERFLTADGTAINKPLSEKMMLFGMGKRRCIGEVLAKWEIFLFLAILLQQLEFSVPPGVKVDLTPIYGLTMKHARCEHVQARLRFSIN

For the molecule `Cc1cc(C(C)(C)C)c(O)c(C(C)(C)C)c1`, the Potency in test [1], in test [2], in [3], in test [4] and in test [5] was greater than 92 µM in each case. The Potency result in test [6], in test [8], in test [9], in test [10] and in test [11] was “inactive” each time. Further, the activity change, negative = cytotoxicity in [7] was 2.09%. In [12], the molecule was classed as inactive.

In the case of `CCCC(=O)c1cc(O)c(O)cc1O`, the Potency in test [1], in [3] and in test [4] was greater than 92 µM throughout. The molecule was called inactive in test [13] and in test [12]. Moreover, the Potency result in test [8] and in test [10] was “inactive” throughout. Moreover, in test [9], the viability change, negative = cytotoxic is -93.1% (active).

`NCC(=O)O`: the Potency in [14] and in test [15] was greater than 46 µM throughout. Besides, the call in test [13] was inactive.

On to `Cc1ccc(O)cc1`, for which the Potency in test [1], in test [2], in [3], in test [4] and in test [5] was greater than 92 µM throughout. The Potency result in test [6], in [8], in test [9], in [10] and in [11] was “inactive” in each case. Further, the activity change, negative = cytotoxicity in test [7] was -11.4%. The call in test [12] was inactive.

Consider `COc1cc(C=O)ccc1O`, for which the Potency in [1], in test [2], in test [3], in test [4] and in test [5] was greater than 92 µM each time. Also, the outcome in test [13] and in test [12] was inactive. In addition, the Potency result in test [6], in test [8], in [9], in test [10] and in test [11] was “inactive” each time. For the same molecule, the activity change, negative = cytotoxicity in [7] was -22.1%.

As to `CC(C)N(CCC(=O)c1ccc2ccccc2c1)Cc1ccccc1`, the Potency was 3.98 µM (active) and 2.51 µM (active) in test [16]; greater than 46 µM in [14]; greater than 46 µM in test [15]. Moreover, the molecule was called inactive in test [13].

In the case of `Cn1cnc2c(NCc3ccccc3)nc(NCCO)nc21`, the Potency in [16] is 7.94 µM (active) and 5.01 µM (active); in test [14], greater than 46 µM; in [15], greater than 46 µM. Besides, the result in test [17] was inactive.

For the molecule `Nc1ccc(O)cc1`, the Potency was 62.8 µM (active) in test [1]; 38.6 µM (active) in [2]; 47.3 µM (active) in test [3]; 43 µM (active) in [5]; 31.6 µM (active) in [6]; 31.6 µM (active) in test [8]. The Potency in [9] was 25.1 µM (active); in [10], 25.1 µM (active); in test [11], 31.6 µM (active). Also, the molecule was classed as inactive in [13] and in test [12]. Further, the activity change, negative = cytotoxicity in test [7] is -133% (active).

As for `CC(C)(c1ccc(O)cc1)c1ccc(O)cc1`, the Potency in test [1], in test [2], in test [3], in test [4] and in test [5] was greater than 92 µM throughout. The molecule was classed as inactive in test [13] and in test [12]. The Potency result in test [6], in test [8], in [9], in [10] and in [11] was “inactive” in each case. Also, the activity change, negative = cytotoxicity in test [7] is -22.2% and -23.1%.

As for `CCCCCCCCCCCCCCCC[n+]1ccccc1`, the Potency in test [1] was 55.8 µM (active); in [2], 19.2 µM (active); in test [3], 54.4 µM (active); in test [4], 32.8 µM (active); in test [5], 28.7 µM (active); in test [6], 0.398 µM (active). Moreover, the Potency in test [7] is 25.1 µM (active); in test [9], 25.1 µM (active); in test [10] it was 31.6 µM (active); in [11], 31.6 µM (active). Besides, the call in test [13] was inactive.

With `O=C(NO)c1ccccc1`, the Potency in test [1], in test [3], in [4] and in test [5] was greater than 92 µM each time. Further, the result in [13] and in [12] was inactive. The Potency entry in [6], in test [8], in test [9], in test [10] and in test [11] was “inactive” in each case.

Consider `Oc1ccccc1`, for which the Potency in test [1], in [2], in test [3], in test [4] and in [5] was greater than 92 µM in each case. Also, the result in [13] and in test [12] was inactive. The Potency entry in test [6], in [8], in [9], in test [10] and in test [11] was “inactive” in each case. Besides, the activity change, negative = cytotoxicity in test [7] is -17.5%.

On to `CCCCC(CC)COC(=O)c1ccccc1C(=O)O` (configuration not stated), for which the Potency in test [1], in test [2], in test [3], in test [4] and in test [5] was greater than 92 µM in each case. The outcome in [13] and in [12] was inactive. For the same molecule, the Potency result in [6], in test [8], in [9], in test [10] and in [11] was “inactive” throughout. Besides, the activity change, negative = cytotoxicity in [7] is 10.8%.

For `C[C@@H](C1=C(CCN(C)C)Cc2ccccc21)c1ccccn1`, in test [16], the Potency was 20 µM (active). The call in test [13] was inactive.

Turning to `Clc1ccc2c(c1)N=C(N1CCNCC1)c1ccccc1N2`, the Potency in test [14] and in [15] was greater than 46 µM each time. Moreover, the result in test [13] was inactive.

On to `O=C(c1ccccc1)c1ccccc1`, for which the Potency in [1], in test [2], in test [3], in test [4] and in test [5] was greater than 92 µM throughout. The outcome in test [13] and in [12] was inactive. Also, the Potency entry in test [6], in test [8], in test [9], in test [10] and in test [11] was “inactive” each time. Further, the activity change, negative = cytotoxicity in test [7] is -23.6%.

In the case of `Nc1cccc2c(N)cccc12`, the Potency in [1], in test [2], in [3], in test [4] and in test [5] was greater than 92 µM each time. Further, the outcome in [13] and in [12] was inactive. The Potency result in [6], in test [8], in [10] and in test [11] was “inactive” in each case.

For `c1ccc2occc2c1`, the Potency in test [1], in test [2], in test [3], in [4] and in test [5] was greater than 92 µM throughout. Further, the molecule was classed as inactive in test [13] and in test [12]. The Potency entry in [6], in test [8], in test [9], in [10] and in test [11] was “inactive” in each case. In addition, in [7], the activity change, negative = cytotoxicity was -5.88%.

Consider `CC(C)C(C)(C)C(C)(C)C(C)(C)S`, for which the Potency in test [1], in test [2], in [3], in [4] and in test [5] was greater than 92 µM throughout. For the same molecule, the call in test [13] and in test [12] was inactive. Further, the Potency entry in test [6], in test [8], in test [9], in [10] and in [11] was “inactive” throughout. The activity change, negative = cytotoxicity in [7] was -18.6%.

With `Brc1ccccc1-c1ccccc1`, the Potency in test [1], in test [2], in [3], in test [4] and in test [5] was greater than 92 µM each time. Besides, the molecule was called inactive in test [13] and in [12]. In addition, the Potency result in test [6], in test [8], in [9], in test [10] and in test [11] was “inactive” in each case. In addition, the activity change, negative = cytotoxicity in [7] is 3.13%.
